# Experimental data taken from PubChem BioAssay AID1531 (NMMLSC, 2009).
# Hit rate of the full screen: of about 290,000 compounds, about 3,300 (1.1%) were called active. The entries come from a sample that favours actives as a whole. Values without a mark were called inactive. Cut-off read from the data, not from the text of the source: active = binding response below about 67% or above about 130%; inconclusive = no clear call, values can overlap the other calls; inactive = in between.
# Molecular target: Mitogen-activated protein kinase kinase kinase 2 (Homo sapiens) (UniProt Q9Y2U5)
# Experiment: wildtype MEKK2 PB1-MEK5 interaction, increase or decrease – biochemical, multiplex bead flow cytometry, Alexa488-MEK5, primary screen (AID 1531)
# Settings: Alexa488-MEK5 binding to MEKK2 WT, at 10 µM, actives lie on both sides
row,Structure (SMILES),binding response (% of control)
1,O=C(COc1ccc2ccc(=O)oc2c1)NCC(O)c1ccccc1 (stereo not given),104%
2,CCC(C)NC(=O)C1c2ccccc2Oc2ccccc21 (stereo not given),72%
3,O=C(/C=C/c1ccccc1Cl)Nc1ccc(S(=O)(=O)Nc2ncccn2)cc1,92%
4,O=C(COc1ccc([N+](=O)[O-])cc1)Nc1cccc(C(=O)Nc2ccccc2C(=O)O)c1,94%
5,CC1(C)c2[nH]c3ccccc3c2C[C@H]2C(=O)N(N)CC(=O)N21,110%
6,COc1ccc(-n2nnnc2SCC(=O)Nc2ccccc2)cc1,104%
7,CCCCCc1c(C)nc(N2CCN(Cc3ccc4c(c3)OCO4)CC2)[nH]c1=O,97%
8,Cn1c(C(=O)NCCc2ccsc2)cc2c(=O)n(C)c3ccccc3c21,97%
9,Cc1cc(OCC(=O)NCC(O)c2ccccc2)c2c(C)c(C)c(=O)oc2c1 (stereo not given),100%
10,COc1cc(NC(=O)C2=CC(c3ccc(C)cc3)=NS(=O)(=O)N2C)cc(OC)c1OC,105%
11,CCC(C)OC(=O)C(C)Oc1ccc(-c2ccccc2)cc1 (stereo not given),2% [inhibitor] (active)
12,COC(=O)C(C)n1cnc2c(nnn2-c2ccc(F)cc2)c1=O (stereo not given),94%
13,COc1cc2c(cc1OC)C(c1ccc(C)o1)CC(=O)N2 (stereo not given),98%
14,CC(=O)N(C)c1ccc(NC(=O)Nc2cccc3ccccc23)cc1,106%
15,COc1ccc(S(=O)(=O)NC(C)C(=O)NCc2ccncc2)cc1Cl (stereo not given),98%
16,CCN1CCN(CCNC(=O)c2ccc3c(c2)NC(=O)/C(=C\c2ccc(OC)c(OC)c2)S3)CC1,131%
17,Cn1ccc(=Nc2ccc(NC(=O)c3ccc(N=c4ccn(C)c5ccc([N+](=O)[O-])cc45)cc3)cc2)cc1,146% (active)
18,O=C(NC(=S)NC1CCCCC1)c1ccc(Cl)cc1,103%
19,COc1ccc(-c2noc(CNC(=O)C(C)Oc3ccccc3)n2)cc1 (stereo not given),98%
20,O=C1N[C@H](Cc2ccccc2)C(=O)N[C@H]1Cc1cn(S(=O)(=O)c2ccccc2)c2ccccc12,102%
21,Cc1ccc(Sc2cc(C(=O)c3ccccc3C(=O)O)ccc2[N+](=O)[O-])cc1,95%
22,Cc1ccc(-c2nc(-c3ccncc3)no2)c(C)c1,104%
23,CC(Oc1cccc(Cl)c1)C(=O)NC1CC(C)(C)NC(C)(C)C1 (stereo not given),107%
24,N#C[C@]1(S(=O)(=O)c2ccccc2)C[C@@H]2ON=C(c3cccc(Br)c3)[C@@H]2C1,91%

row,Structure (SMILES),binding response (% of control)
1,O=C(Nc1nc2ccc([N+](=O)[O-])cc2s1)c1ccc(S(=O)(=O)N2CCCc3ccccc32)cc1,91%
2,CCC(=O)c1ccc(OCC(=O)Nc2ccc3nc(C)sc3c2)cc1,87%
3,COc1ccc(N2CCN(C(=S)Nc3ccc(S(N)(=O)=O)cc3)CC2)cc1,-9% (active)
4,COc1ccc(C(C)NC(=S)NC2CCCCC2)cc1OC (stereo not given),101%
5,CC(C)c1ccc(C(=O)NCCCc2ccccc2)cc1,2% [inhibitor] (active)
6,CCn1c(SCC(=O)NC2CC2)nnc1-c1ccccc1OC,100%
7,C#CCOCCOCCOCCNc1nc(N2CCN(C(=O)[C@H](CCC(=O)O)n3cc(C(N)CO)nn3)CC2)nc(N2CCN(C(=O)[C@H](CCCCN)n3cc(C(N)[C@H](C)CC)nn3)CC2)n1 (stereo not given in full),97%
8,CCn1cc(C(=O)NCC(=O)NC(C)(C)CO)c(=O)c2cc3c(cc21)OCO3,101%
9,O=C(c1ccco1)N1CCN(c2cccc(Cl)c2)CC1,-2% [inhibitor] (active)
10,Cc1cc(=O)[nH]c(SCc2cc(Cl)ccc2OC(F)F)n1,106%
11,COC(=O)CN1C(=O)[C@H]2[C@@H](/C=C/c3ccccc3)N3C(=O)CN(Cc4ccccc4)C(=O)[C@@]3(Cc3ccccc3)[C@H]2C1=O,95%
12,Cc1ccc2c(c1)N(CC(=O)N1CCC(O)CC1)C(=O)CO2,94%
13,O=C1Nc2ccc(Br)cc2/C1=N/N=C/C1=C(N2CCOCC2)C(=C\c2ccccc2)/CC1,40% [inhibitor] (active)
14,O=C(COc1ccc(Cl)cc1)Nc1ccc2c(c1)OCO2,100%
15,COC(=O)c1c(NC(=O)COc2ccc(Cl)cc2Cl)sc2c1CC(C)(C)NC2(C)C,147% (active)
16,COc1ccc(C)cc1Nc1n[n+](-c2ccccc2)c(-c2cccc(Cl)c2Cl)s1,120%
17,CCCCNC(=O)N(O)C1N(/N=C/c2ccccc2O)C(=S)SC1(C)C (stereo not given),101%
18,CCN1CCN(c2ccc(S(=O)(=O)N3CCCCC3)cc2NC(=O)Cc2c(Cl)cccc2Cl)CC1,150% (active)
19,CCOC(=O)c1cc(-c2nnc(-c3cc(OC)c(OC)c(OC)c3)o2)c(C)nc1C,104%
20,CC1(c2nnc(-c3ccncc3)o2)CC(c2cccnc2)=NO1 (stereo not given),105%
21,O=[N+]([O-])c1ccccc1NCc1ccccc1Cl,66%
22,COc1ccc(-c2csc3ncnc(N4CCN(S(=O)(=O)c5ccccc5C#N)CC4)c23)cc1,107%
23,Cc1c(C)c(C)c(S(=O)(=O)N2CCC3(CC2)OCCO3)c(C)c1C,108%
24,COc1cccc(-c2cccc(NC(=O)C3CCN(C4CCC4)CC3)c2)c1,104%

row,Structure (SMILES),binding response (% of control)
1,COc1ccc(NC(=O)C/C(C)=N/NC(=O)c2cnccn2)cc1Cl,96%
2,O=C1CC(N2CCN(c3ccc(F)cc3)CC2)C(=O)N1c1ccccc1 (stereo not given),101%
3,Nc1nc(Nc2ccccc2F)nc(NC2CCCCC2)c1[N+](=O)[O-],98%
4,C=C1CCN([C@@H](Cc2ccccc2)C(=O)N2CCOCC2)S(=O)(=O)c2ccccc21,107%
5,Cc1nc2ccccc2nc1N/N=C/c1ccc(O)cc1O,101%
6,Cc1cc(C)c(NC(=O)C[N+](C)(C)CC(O)COc2cccc3ccccc23)c(C)c1 (stereo not given),149% (active)
7,CCOC(=O)c1cc2occc2n1CC(=O)NC1CCC(C)CC1 (stereo not given),99%
8,CC1(C)S[C@@H]2[C@H](NC(=O)COc3ccccc3)C(=O)N2C1C(=O)OCc1ccccc1 (stereo not given in full),93%
9,COc1cccc(CNC(=O)Cc2csc(Nc3nc(=S)[nH]c4ccccc34)n2)c1,90%
10,N=c1c2c(-c3ccccc3)c(-c3ccccc3)n(Cc3ccccc3)c2ncn1CCCO,155% (active)
11,COc1ccccc1NC(=S)N1CCN(c2ccc(F)cc2)CC1,16% [inhibitor] (active)
12,CC(=O)Nc1ccc(NC(=O)CS(=O)(=O)c2cn(CC(=O)N3CCCCC3)c3ccccc23)cc1,99%
13,Cc1cc(/C=C2/C(=N)N3C(=NC2=O)SN=C3S(C)(=O)=O)c(C)n1-c1ccccc1,-2% (active)
14,Cc1ccc(CNS(=O)(=O)c2ccc3c(c2)N(C)CCO3)cc1,94%
15,CCOC(=O)/C=C/c1ccc(C(F)(F)F)cc1S(=O)(=O)NC(C)(C)C,93%
16,CCCc1nn(C)c2c(=O)[nH]c(-c3cc(S(N)(=O)=O)ccc3OCC)nc12,105%
17,COc1cc(/C=C2\SC(=S)N(Nc3ncc(C(F)(F)F)cc3Cl)C2=O)cc(OC)c1OC,61% [inhibitor] (active)
18,CC(C)(C)NC(=O)Cn1cnc2cc([N+](=O)[O-])ccc2c1=O,88%
19,CCN1C(=NCc2ccc(OC)cc2)N[C@@H](CCc2ccccc2)[C@H](C(=O)NCc2ccc(OC)cc2)[C@H]1C,139% (active)
20,CC(=O)NCCc1ccc(S(=O)(=O)Nc2ccc(C)c(S(=O)(=O)N3CCOCC3)c2)cc1,103%
21,COc1ccc(S(=O)(=O)N2CCOCC2)cc1C(=O)NC1CCCCC1,104%
22,Cc1cccc(N2CCN(C(=O)COCc3cc(-c4ccc5c(c4)OCO5)on3)CC2)c1C,100%
23,C[C@H]1CC[C@]2(O[C@@H](CCO)C[C@@H](O)[C@@H]2O)O1,97%
24,CCCOc1ccc(Cl)cc1Nc1nc(NCCO)nc(N2CCCC2)n1,112%

row,Structure (SMILES),binding response (% of control)
1,CN1CCN(c2ccc(NC(=O)c3ccccc3)cc2)CC1,111%
2,O=C(Cn1cnc2ccccc21)Nc1ccccc1-c1ccccc1,115%
3,O=C(c1ccco1)N1CCN(C(=S)Nc2cc(F)cc(F)c2)CC1,102%
4,CCOc1ccccc1C1CC(c2cccc(NS(C)(=O)=O)c2)=NN1C(=O)c1ccccc1 (stereo not given),100%
5,Cc1ccc(CN(C)CC(=O)Nc2cccc([N+](=O)[O-])c2)o1,83%
6,CC(=O)Nc1ccc(Nc2ncnc3c2nnn3Cc2ccccc2Cl)cc1,107%
7,COC(=O)C(C)NC(=O)COc1ccc2ccccc2c1 (stereo not given),95%
8,CCc1cccc(C)c1NS(=O)(=O)c1cc(Br)cnc1N,92%
9,CCN(CC)CCCNC(=O)c1ccc2c(=O)n(Cc3ccc4c(c3)OCO4)c(=S)[nH]c2c1,144% (active)
10,CCOC(=O)c1c(-c2cccc(C)c2)csc1NC(=O)c1c(-c2ccccc2)noc1C,84%
11,Cc1cccc(OCC(=O)NCCCNC(=O)c2ccccn2)c1,98%
12,Cc1nc(N=C(N)N)nc2c(C)cccc12,145% (active)
13,COc1ccc(N=C2SC(C(=O)Nc3ccc(F)cc3)CC(=O)N2C)cc1 (stereo not given),97%
14,CCOc1ccc(C(=O)COC(=O)c2ccc(-n3cnnn3)cc2)cc1,99%
15,NC(N)=N/N=C/c1ccc(Cl)c([N+](=O)[O-])c1,109%
16,C[n+]1cc(-c2ccccc2)oc1-c1ccccc1,100%
17,CC(=O)Nc1ccc(S(=O)(=O)Nc2nccc(/C=C/c3ccccc3F)n2)cc1,-6% (active)
18,CCCCOC(=O)Cn1c(=N)n(CCN(CC)CC)c2ccccc21,106%
19,O=C(NCC1CCCCC1)c1cc(S(=O)(=O)N2CCCCC2)ccc1N1CCOCC1,4% [inhibitor] (active)
20,CCC1CCCCN1CCCNC(=O)Cn1nc(-c2ccccc2)ccc1=O (stereo not given),108%
21,COc1ccc(Nc2ncc(F)c(N3CCOCC3)n2)cc1,78%
22,C=CCN1C=C2C(=O)C(C)(OC(=O)CCc3ccccc3)C(=O)C=C2C=C1c1ccc(C#N)cc1 (stereo not given),142% (active)
23,C#CCNC(=O)[C@H](Cc1ccc(C(=O)c2ccccc2)cc1)NC(=O)OC(C)(C)C,101%
